Sampled rows, rich in hits. Any-hit rate of the full collection: about 4.8%.
DAX1 inh-1 – DAX1 (NR0B1) inhibition, primary screen | inhibition, % at 6.8 µM | HEK293T StAR-luciferase reporter, SF-1/DAX-1 repression relief | hit rate 1.1% among 370,000;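 active = inhibition above the mean over all tested compounds plus 3 SD, cut at about 3.6% in these data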;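 also: 0% = DAX-1 cells with DMSO and 100% = cells lacking DAX-1 with DMSO; higher inhibition means more luminescence from relief of DAX-1 repression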
hgDAF12 agonist – agonists of H. glycines DAF-12 nuclear receptor; hit rate 1.8% among 370,000; activation, % at 6.8 µM; HEK293 GAL4-hgDAF12 UAS-luciferase reporter, agonist luminescence; normalized to butyrate control;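 active = activation above a cutoff set at the mean of all screened compounds plus 3 SD, cut at about 10% in these data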;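 also: 0% = DMSO wells and 100% = sodium butyrate wells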
NR1D1 modulator – Rev-erb alpha (human) modulation; hit rate 0.79% among 370,000; Rev-erbα–FITC-DNA binding, fluorescence polarization, 90 min; activity, % at 10 µM; AID 1259318; P20393;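 active = activity above about 14%, limit read from the data; passing the limit was not always enough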;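 also: 0% = DMSO wells with 35 nM protein and 100% = DMSO wells with 750 nM protein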
Target sequence (P20393 whole entry, looked up): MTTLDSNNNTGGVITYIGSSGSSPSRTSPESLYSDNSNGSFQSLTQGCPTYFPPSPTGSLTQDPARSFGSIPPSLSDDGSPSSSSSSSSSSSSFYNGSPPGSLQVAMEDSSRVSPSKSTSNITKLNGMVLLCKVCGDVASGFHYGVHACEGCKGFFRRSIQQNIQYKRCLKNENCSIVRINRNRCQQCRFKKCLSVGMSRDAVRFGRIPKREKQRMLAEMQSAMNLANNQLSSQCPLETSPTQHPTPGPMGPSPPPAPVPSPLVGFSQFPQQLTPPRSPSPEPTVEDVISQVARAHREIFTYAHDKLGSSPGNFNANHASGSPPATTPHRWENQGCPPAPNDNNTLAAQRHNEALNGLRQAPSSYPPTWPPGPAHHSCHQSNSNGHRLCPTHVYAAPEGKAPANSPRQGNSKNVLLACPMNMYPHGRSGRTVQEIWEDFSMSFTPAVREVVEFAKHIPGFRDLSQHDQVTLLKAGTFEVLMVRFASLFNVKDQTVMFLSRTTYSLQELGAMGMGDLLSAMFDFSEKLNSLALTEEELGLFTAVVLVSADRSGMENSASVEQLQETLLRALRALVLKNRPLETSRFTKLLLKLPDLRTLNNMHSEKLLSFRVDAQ
hcDAF12 agonist – activators of H. contortus DAF-12 nuclear receptor | activation, % at 6.8 µM | HEK293 hcDAF-12 lit1-tk-luc reporter, luminescence; 0% DMSO, 100% Δ7-dafachronic acid | hit rate 1.4% among 370,000;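 active = activation above the mean of all tested compounds plus 3 SD, cut at about 5.5% in these data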;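 also: 100% = response to 3 µM Δ7-dafachronic acid high control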
ssDAF12 agonist – activates DAF-12 receptor from parasite S. stercoralis. activation, % at 6.8 µM. HEK293 ssDAF-12/GRIP1 lit1-tk-luc reporter, luminescence; % of 3 µM dafachronic acid response. hit rate 1% among 370,000. AID 652126;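 active = activation above the mean over all tested compounds plus 3 SD, cut at about 0.9% in these data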;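 also: 0% = DMSO-only wells and 100% = 3 µM delta7-dafachronic acid wells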
DAX1 inh-2 – inhibits human nuclear receptor DAX1 | P51843 | HEK293 Gal4-DAX1 luciferase reporter, luminescence | inhibition, % at 6.75 µM | hit rate 0.99% among 340,000;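 active = inhibition above the mean over all tested compounds plus 3 SD, cut at about 4.2% in these data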;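 also: 0% = DAX1-transfected cells with DMSO and 100% = empty-vector control cells with DMSO; inhibition shows as a rise in luminescence from relieved DAX1 repression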
Numbers without * were called inactive; / = not tested or not shown.

SMILES | DAX1 inh-1 | hgDAF12 agonist | NR1D1 modulator | hcDAF12 agonist | ssDAF12 agonist | DAX1 inh-2
COc1ccc(-c2nc(-c3cccnc3)no2)cc1 | 3 | 11* | 1 | 5 | 1.3* | 1
Cn1c(=O)c(=O)n(C)c2cc(S(=O)(=O)N3CCN(Cc4ccc(F)cc4)CC3)ccc21 | 0 | 1 | 4 | -1 | 0 | /
O=C(Nc1ccnn1C1CCN(Cc2c[nH]c3ccccc23)CC1)c1ccccc1 | 2 | 3 | 1 | 6.2* | -1 | 1
O=C(c1cc2ccccc2oc1=O)N(Cc1cccs1)C1CCS(=O)(=O)C1 (stereo not given) | 1 | 7 | -6 | 5.8* | 1 | 1
O=P(c1ccccc1)(c1ccccc1)C1CCCO1 (stereo not given) | 1 | -2 | 4 | 0 | -1 | 4.3*
O=C(c1cc([N+](=O)[O-])[nH]n1)N1CCSCC1 | 2 | 1 | 2 | 0 | -2 | 5.4*
COc1ccc(NC(=O)CCC(=O)N/N=C/c2ccncc2)cc1 | 0 | -1 | 1 | 0 | -1 | 5.5*
Cc1ccc(OCCCC(=O)NCc2ccco2)cc1 | -1 | -4 | -3 | -1 | -2 | 2
CCC(=O)N1CCc2cc(Br)c(S(=O)(=O)NCc3ccccc3OC)cc21 | -1 | 4 | 0 | -1 | -1 | /
CCCCC1CCC(c2ccc(C(N)=O)cc2)CC1 (stereo not given) | 0 | -1 | 2 | 0 | -1 | 1
COc1cc(C=NNc2ccccc2)ccc1OC(=O)c1ccccc1 | 0 | -2 | -1 | 0 | -1 | 1
COc1cc2ccccc2cc1C(=O)Nc1cccnc1 | 1 | 9 | 4 | 3 | 1 | 1
CSC(=NC#N)N1CCN(C(=NC#N)SC)CC1 | -1 | 1 | 4 | 0 | 0 | 4.7*
COc1ccc2c(C)cc(SCC(=O)NC3CCCC3)nc2c1 | -2 | -1 | 5 | 0 | -1 | 0
COc1ccccc1CC(=O)NC1CCCc2ccccc21 (stereo not given) | 0 | 1 | -1 | -1 | -1 | 1
Nc1nc(SCc2ccccc2)sc1C(=O)N1CCCCC1 | 2 | 11* | 2 | 4 | -1 | 3
CC(=O)CC[C@@H]1CC[C@]2(CCCN(S(=O)(=O)c3ccccc3)C2)O1 | 1 | -3 | 3 | 5 | -1 | /
O=C(Nc1ccc(NC(=O)C23CC4CC(CC(C4)C2)C3)cn1)c1ccco1 | 1 | 11* | 3 | 3 | 1 | 3
O=C(COC(=O)c1ccc(OC(F)F)cc1)NCC1CCCO1 (stereo not given) | -2 | 4 | -4 | -1 | -1 | 1
CC(=O)COC(=O)C1CCN(S(=O)(=O)c2cc([N+](=O)[O-])ccc2Cl)CC1 | 0 | 0 | -2 | 1 | -1 | 4.3*
Clc1ccccc1C=NNc1ccccn1 | 1 | 2 | 2 | 2 | 1 | 3
S=C(NN=Cc1ccccn1)N(Cc1ccccn1)Cc1ccccn1 | 1 | 5 | 3 | 3 | 1.0* | -4
Cc1c2oc3c(C)ccc(C(=O)OC(C)C4NC(=O)C(C(C)C)N(C)C(=O)CN(C)C(=O)C5CCCN5C(=O)C(C(C)C)NC4=O)c3nc-2c(C(=O)OC(C)C2NC(=O)C(C(C)C)N(C)C(=O)CN(C)C(=O)C3CCCN3C(=O)C(C(C)C)NC2=O)c(N)c1=O (stereo not given) | / | / | -8 | / | / | /
Cc1ccc(C(C[N+](=O)[O-])c2c(C)[nH]n(-c3ccccc3)c2=O)cc1 (stereo not given) | 0 | 2 | -2 | 1 | -1 | 1
O=C(O)Cn1ccc2ccccc21 | 0 | 1 | 3 | 5.7* | 1 | 0
C/C(=N/NC(=O)c1ccco1)c1cccc(NC(=O)c2ccc(C)s2)c1 | 2 | 12* | 0 | 5 | 0 | 2
Cc1ccc2nc3c(cc2c1)c(NC(=O)c1ccco1)nn3CC(C)C | -1 | 0 | -1 | -1 | -2 | 12*
Cc1ccc(Cc2c(-c3ccc(C#N)cc3)nc3ccc(C)cn23)cc1 | 1 | 8 | -5 | 2 | -1 | /
Cn1cccc1C(=O)C(=O)Nc1ccccc1C(F)(F)F | 2 | 4 | 1 | 0 | -1 | 4.4*
COCCCNC(=O)C[C@H]1C[C@@]2(C(=O)OC)C(=C[C@H](COCc3ccccc3)O[C@@H]2C)N(Cc2ccc3c(c2)OCO3)C1=O | 0 | -2 | 1 | -1 | -1 | /
